# Data taken from ChEMBL document CHEMBL2218924, “A broad activity screen in support of a chemogenomic map for kinase signalling research and drug discovery” (Biochem J, 2013).
# How the values were obtained:
# [1] = target: T1, Ephrin type-B receptor 1 (Homo sapiens) (UniProt P54762); conditions: at 10 µM
# T1 sequence (whole entry): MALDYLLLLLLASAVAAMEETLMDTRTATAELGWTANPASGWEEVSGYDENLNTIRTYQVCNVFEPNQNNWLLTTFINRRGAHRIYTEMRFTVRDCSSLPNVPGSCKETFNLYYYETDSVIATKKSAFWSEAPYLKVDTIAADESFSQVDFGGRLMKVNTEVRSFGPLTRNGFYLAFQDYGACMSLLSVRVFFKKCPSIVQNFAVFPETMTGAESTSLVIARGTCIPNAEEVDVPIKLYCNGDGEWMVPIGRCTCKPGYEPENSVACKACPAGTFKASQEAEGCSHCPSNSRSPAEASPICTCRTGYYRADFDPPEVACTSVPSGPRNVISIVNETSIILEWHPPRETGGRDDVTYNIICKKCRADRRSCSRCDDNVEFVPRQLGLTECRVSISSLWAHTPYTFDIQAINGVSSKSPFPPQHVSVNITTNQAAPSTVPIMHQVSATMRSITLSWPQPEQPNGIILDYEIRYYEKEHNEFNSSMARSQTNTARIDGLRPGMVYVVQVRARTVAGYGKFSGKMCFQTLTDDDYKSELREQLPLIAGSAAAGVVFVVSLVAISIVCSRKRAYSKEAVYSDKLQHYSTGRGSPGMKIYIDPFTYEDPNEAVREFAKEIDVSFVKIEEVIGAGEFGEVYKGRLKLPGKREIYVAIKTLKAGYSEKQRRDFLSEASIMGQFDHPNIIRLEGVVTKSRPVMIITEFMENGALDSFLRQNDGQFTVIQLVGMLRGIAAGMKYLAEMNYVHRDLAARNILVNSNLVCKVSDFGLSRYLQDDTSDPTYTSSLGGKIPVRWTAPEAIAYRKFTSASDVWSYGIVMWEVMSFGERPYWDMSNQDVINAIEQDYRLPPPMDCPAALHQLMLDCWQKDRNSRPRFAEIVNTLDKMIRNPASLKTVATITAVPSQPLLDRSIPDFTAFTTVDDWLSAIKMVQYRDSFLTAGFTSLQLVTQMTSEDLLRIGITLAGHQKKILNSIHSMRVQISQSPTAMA
# [2] = target: T2, Ephrin type-B receptor 2 (Homo sapiens) (UniProt P29323); conditions: at 1 µM
# T2 sequence (whole entry): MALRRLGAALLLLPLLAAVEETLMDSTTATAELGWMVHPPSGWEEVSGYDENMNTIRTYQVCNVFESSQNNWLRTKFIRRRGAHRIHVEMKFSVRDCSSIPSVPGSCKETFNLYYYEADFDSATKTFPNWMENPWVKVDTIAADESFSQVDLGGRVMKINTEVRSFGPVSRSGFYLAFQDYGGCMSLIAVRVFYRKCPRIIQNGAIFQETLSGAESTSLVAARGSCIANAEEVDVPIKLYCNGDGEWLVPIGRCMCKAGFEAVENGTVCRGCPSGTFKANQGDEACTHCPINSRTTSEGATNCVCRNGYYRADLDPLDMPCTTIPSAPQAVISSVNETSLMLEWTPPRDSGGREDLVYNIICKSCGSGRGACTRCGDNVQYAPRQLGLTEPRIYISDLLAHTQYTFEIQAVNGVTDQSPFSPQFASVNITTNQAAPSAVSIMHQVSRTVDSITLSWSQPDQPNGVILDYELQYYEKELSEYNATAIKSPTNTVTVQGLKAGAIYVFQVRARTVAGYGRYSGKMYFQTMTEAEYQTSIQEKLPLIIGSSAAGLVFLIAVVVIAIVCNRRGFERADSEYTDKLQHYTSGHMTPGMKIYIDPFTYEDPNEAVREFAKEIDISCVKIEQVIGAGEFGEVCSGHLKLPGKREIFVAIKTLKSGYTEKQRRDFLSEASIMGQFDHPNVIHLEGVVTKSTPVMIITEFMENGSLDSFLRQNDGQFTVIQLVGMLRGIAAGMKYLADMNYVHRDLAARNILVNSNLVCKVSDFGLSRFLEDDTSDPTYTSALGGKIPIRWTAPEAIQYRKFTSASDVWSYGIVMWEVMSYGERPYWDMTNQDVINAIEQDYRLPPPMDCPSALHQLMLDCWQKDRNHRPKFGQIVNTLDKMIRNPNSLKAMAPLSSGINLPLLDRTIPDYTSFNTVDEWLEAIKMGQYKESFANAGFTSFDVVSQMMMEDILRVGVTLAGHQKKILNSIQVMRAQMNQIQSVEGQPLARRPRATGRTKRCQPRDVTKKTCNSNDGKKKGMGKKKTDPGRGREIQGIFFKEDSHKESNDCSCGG
# [3] = target: T2, Ephrin type-B receptor 2 (Homo sapiens); conditions: at 10 µM
# [4] = target: T3, Ephrin type-B receptor 3 (Homo sapiens) (UniProt P54753); conditions: at 1 µM
# T3 sequence (whole entry): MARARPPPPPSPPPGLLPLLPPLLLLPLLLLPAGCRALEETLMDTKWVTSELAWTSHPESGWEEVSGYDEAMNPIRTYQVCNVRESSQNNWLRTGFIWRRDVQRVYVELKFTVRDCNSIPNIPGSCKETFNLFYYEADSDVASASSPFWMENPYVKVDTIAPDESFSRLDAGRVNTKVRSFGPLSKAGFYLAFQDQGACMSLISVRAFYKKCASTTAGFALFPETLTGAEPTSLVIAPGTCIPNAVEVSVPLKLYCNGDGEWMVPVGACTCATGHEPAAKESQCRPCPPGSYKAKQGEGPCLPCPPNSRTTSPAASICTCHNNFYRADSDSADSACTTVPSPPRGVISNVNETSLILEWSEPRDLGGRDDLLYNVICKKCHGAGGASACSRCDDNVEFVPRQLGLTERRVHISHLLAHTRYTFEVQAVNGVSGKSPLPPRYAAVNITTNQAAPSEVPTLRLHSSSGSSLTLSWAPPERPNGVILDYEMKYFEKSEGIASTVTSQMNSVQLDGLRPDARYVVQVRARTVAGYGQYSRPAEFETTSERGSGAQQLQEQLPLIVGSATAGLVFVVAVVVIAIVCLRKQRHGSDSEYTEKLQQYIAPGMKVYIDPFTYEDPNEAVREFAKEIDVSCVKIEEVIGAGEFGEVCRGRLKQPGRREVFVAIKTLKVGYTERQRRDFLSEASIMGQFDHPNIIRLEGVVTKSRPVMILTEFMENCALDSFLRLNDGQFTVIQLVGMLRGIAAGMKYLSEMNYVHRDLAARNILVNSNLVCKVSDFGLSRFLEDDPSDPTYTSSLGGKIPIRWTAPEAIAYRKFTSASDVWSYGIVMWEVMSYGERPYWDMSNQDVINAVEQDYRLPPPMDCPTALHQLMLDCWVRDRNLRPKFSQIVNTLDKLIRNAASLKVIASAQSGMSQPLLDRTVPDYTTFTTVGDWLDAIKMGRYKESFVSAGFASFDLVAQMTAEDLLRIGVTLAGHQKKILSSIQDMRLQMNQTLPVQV
# [5] = target: T3, Ephrin type-B receptor 3 (Homo sapiens); conditions: at 10 µM
# [6] = target: T4, Ephrin type-B receptor 4 (Homo sapiens) (UniProt P54760); conditions: at 1 µM
# T4 sequence (whole entry): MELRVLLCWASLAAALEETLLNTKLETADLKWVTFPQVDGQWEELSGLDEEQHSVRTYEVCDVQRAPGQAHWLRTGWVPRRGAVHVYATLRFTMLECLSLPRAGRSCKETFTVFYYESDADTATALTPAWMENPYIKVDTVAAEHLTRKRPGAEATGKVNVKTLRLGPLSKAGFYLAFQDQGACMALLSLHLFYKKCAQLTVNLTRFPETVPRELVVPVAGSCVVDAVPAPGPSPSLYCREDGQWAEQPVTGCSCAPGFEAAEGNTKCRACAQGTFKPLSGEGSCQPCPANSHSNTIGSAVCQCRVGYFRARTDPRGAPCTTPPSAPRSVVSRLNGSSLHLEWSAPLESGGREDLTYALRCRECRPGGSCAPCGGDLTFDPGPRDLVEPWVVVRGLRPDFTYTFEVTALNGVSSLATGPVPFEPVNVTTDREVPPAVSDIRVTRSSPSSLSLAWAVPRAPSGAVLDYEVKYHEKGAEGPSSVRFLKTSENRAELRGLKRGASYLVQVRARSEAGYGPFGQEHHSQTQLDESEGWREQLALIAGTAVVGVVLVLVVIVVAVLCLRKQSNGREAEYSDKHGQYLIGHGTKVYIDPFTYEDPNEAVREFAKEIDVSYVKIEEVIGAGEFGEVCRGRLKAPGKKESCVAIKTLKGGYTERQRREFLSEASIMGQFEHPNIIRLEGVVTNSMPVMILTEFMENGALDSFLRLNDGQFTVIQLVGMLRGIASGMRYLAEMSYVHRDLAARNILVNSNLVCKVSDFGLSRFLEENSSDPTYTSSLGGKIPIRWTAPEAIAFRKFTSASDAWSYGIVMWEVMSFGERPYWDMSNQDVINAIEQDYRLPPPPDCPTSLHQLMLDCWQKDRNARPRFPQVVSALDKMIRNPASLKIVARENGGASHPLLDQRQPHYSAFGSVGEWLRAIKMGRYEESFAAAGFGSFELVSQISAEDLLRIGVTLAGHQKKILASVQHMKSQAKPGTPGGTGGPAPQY
# [7] = target: T4, Ephrin type-B receptor 4 (Homo sapiens); conditions: at 10 µM
# [8] = target: Receptor tyrosine-protein kinase erbB-4 (Homo sapiens) (UniProt Q15303); conditions: at 1 µM
# [9] = target: Receptor tyrosine-protein kinase erbB-4 (Homo sapiens) (UniProt Q15303); conditions: at 10 µM
# [10] = target: Focal adhesion kinase 1 (Homo sapiens) (UniProt Q05397); conditions: at 1 µM
# Chain of Focal adhesion kinase 1 (Homo sapiens) (Q05397 2-1052 limits assumed): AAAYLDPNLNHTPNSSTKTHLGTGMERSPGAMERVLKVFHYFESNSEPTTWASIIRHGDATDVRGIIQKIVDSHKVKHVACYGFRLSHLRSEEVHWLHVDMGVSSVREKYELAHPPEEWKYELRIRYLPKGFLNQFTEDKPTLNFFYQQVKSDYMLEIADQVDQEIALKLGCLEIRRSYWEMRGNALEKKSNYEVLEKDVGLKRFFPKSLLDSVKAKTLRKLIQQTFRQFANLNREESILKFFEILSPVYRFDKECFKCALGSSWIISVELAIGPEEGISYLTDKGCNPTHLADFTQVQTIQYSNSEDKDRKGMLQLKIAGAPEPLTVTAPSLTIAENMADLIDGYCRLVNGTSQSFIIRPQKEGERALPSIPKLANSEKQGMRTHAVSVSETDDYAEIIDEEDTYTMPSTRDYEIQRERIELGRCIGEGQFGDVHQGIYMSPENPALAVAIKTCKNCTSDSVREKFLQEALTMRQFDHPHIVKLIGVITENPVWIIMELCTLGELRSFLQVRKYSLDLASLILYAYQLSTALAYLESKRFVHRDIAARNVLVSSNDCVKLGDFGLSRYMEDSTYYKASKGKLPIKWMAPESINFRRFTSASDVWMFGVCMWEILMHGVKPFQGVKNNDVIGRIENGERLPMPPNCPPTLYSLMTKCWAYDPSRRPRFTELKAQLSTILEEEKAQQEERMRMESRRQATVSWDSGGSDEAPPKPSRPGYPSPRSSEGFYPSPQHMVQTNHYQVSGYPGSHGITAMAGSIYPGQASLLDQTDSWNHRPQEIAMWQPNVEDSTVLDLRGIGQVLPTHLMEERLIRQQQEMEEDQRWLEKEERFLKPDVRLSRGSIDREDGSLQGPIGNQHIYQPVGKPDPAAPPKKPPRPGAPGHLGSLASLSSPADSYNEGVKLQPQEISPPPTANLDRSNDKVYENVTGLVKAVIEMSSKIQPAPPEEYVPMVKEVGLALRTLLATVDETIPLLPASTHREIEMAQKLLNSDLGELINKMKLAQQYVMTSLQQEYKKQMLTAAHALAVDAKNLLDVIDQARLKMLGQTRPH
# [11] = target: Focal adhesion kinase 1 (Homo sapiens) (UniProt Q05397); conditions: at 10 µM
# [12] = target: Fibroblast growth factor receptor 1 (Homo sapiens) (UniProt P11362); conditions: at 1 µM
# Chain of Fibroblast growth factor receptor 1 (Homo sapiens) (P11362 22-822 limits assumed): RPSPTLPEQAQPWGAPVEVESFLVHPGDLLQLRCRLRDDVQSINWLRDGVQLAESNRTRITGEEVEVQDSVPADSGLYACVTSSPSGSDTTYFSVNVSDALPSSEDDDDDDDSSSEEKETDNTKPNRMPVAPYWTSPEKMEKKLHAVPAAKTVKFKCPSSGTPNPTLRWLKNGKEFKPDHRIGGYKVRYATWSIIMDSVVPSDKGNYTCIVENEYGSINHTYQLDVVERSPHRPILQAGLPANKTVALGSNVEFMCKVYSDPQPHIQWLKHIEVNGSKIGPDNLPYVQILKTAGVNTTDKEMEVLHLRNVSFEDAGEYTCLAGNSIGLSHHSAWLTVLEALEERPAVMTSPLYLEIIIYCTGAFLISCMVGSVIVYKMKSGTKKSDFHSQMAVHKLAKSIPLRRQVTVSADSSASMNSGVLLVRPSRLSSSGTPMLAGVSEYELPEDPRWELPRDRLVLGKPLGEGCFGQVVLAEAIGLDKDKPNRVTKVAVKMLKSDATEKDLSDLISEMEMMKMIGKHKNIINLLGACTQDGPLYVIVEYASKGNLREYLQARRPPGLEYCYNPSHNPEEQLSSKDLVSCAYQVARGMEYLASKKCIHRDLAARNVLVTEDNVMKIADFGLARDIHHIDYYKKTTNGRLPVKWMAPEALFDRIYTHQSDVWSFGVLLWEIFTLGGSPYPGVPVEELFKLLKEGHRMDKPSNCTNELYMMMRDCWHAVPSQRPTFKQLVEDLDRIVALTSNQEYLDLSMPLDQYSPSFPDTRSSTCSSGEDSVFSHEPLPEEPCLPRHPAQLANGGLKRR
# [13] = target: Fibroblast growth factor receptor 1 (Homo sapiens) (UniProt P11362); conditions: at 10 µM
# [14] = target: Fibroblast growth factor receptor 2 (Homo sapiens) (UniProt P21802); conditions: at 1 µM
# Chain of Fibroblast growth factor receptor 2 (Homo sapiens) (P21802 22-821 limits assumed): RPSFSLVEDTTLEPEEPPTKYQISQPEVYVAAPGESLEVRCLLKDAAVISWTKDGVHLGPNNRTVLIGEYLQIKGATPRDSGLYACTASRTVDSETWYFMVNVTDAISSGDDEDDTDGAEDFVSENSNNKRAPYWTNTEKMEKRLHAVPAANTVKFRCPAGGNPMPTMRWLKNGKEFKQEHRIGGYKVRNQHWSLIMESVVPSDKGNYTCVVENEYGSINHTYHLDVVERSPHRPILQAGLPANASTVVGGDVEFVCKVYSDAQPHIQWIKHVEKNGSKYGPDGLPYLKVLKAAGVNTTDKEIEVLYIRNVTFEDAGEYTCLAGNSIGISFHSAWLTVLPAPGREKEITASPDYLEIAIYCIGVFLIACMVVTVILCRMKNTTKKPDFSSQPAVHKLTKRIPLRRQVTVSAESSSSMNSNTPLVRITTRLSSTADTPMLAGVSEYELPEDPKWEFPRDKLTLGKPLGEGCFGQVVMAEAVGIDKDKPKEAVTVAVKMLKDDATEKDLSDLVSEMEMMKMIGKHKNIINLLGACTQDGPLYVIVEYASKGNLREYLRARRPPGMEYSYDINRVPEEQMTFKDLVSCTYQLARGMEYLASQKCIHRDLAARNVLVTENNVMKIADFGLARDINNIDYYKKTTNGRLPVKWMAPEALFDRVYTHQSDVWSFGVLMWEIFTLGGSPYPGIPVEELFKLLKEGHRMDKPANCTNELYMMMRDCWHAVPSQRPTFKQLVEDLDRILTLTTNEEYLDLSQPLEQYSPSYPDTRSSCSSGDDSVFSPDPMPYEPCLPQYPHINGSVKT
# [15] = target: Fibroblast growth factor receptor 2 (Homo sapiens) (UniProt P21802); conditions: at 10 µM
# [16] = target: Fibroblast growth factor receptor 3 (Homo sapiens) (UniProt P22607); conditions: at 1 µM
# Chain of Fibroblast growth factor receptor 3 (Homo sapiens) (P22607 23-806 limits assumed): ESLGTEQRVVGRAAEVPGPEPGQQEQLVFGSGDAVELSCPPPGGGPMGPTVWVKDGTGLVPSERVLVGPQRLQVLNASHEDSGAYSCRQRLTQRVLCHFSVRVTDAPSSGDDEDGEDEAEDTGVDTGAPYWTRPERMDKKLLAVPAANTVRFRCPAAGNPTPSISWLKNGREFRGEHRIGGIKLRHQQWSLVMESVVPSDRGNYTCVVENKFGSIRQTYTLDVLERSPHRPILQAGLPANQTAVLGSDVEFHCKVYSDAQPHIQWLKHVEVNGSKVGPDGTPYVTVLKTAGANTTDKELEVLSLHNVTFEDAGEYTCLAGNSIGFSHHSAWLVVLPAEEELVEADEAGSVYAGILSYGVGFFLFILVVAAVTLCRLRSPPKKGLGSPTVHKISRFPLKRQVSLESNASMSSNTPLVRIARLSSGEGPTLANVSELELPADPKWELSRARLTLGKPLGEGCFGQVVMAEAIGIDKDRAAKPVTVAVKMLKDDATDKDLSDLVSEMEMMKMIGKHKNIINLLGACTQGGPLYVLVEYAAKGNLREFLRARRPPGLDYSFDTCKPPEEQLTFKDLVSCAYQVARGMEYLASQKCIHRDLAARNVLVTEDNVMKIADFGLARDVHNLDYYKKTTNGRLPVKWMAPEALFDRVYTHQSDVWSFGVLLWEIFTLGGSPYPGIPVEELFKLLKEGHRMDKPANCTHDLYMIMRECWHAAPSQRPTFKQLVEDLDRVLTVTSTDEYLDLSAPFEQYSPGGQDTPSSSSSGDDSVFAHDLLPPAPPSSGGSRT
# [17] = target: Fibroblast growth factor receptor 3 (Homo sapiens) (UniProt P22607); conditions: at 10 µM
# [18] = target: Fibroblast growth factor receptor 4 (Homo sapiens) (UniProt P22455); conditions: at 1 µM
# Chain of Fibroblast growth factor receptor 4 (Homo sapiens) (P22455 22-802 limits assumed): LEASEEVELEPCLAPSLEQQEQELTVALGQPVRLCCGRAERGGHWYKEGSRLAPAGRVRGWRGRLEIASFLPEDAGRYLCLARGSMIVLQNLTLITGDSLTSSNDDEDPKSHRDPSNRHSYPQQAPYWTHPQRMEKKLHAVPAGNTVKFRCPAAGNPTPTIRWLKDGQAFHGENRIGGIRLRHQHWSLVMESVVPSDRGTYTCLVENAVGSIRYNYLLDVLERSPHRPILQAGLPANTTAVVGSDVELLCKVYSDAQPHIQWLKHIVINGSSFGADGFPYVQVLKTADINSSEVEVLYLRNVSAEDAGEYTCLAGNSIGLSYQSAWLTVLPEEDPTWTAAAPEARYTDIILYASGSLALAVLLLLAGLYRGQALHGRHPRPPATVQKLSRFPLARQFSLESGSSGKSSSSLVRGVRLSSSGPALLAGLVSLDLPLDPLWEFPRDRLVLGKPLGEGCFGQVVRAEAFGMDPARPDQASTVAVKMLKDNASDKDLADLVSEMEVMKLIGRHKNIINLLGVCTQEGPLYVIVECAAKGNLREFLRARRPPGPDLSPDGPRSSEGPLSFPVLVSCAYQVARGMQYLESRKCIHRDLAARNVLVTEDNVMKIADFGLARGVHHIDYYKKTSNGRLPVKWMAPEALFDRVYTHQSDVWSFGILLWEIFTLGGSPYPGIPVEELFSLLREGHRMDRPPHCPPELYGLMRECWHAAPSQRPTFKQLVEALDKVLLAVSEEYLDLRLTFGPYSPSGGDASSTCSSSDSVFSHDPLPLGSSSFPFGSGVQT
# [19] = target: Fibroblast growth factor receptor 4 (Homo sapiens) (UniProt P22455); conditions: at 10 µM
# [20] = target: Tyrosine-protein kinase Fer (Homo sapiens) (UniProt P16591); conditions: at 1 µM
# Chain of Tyrosine-protein kinase Fer (Homo sapiens) (P16591 whole entry, looked up): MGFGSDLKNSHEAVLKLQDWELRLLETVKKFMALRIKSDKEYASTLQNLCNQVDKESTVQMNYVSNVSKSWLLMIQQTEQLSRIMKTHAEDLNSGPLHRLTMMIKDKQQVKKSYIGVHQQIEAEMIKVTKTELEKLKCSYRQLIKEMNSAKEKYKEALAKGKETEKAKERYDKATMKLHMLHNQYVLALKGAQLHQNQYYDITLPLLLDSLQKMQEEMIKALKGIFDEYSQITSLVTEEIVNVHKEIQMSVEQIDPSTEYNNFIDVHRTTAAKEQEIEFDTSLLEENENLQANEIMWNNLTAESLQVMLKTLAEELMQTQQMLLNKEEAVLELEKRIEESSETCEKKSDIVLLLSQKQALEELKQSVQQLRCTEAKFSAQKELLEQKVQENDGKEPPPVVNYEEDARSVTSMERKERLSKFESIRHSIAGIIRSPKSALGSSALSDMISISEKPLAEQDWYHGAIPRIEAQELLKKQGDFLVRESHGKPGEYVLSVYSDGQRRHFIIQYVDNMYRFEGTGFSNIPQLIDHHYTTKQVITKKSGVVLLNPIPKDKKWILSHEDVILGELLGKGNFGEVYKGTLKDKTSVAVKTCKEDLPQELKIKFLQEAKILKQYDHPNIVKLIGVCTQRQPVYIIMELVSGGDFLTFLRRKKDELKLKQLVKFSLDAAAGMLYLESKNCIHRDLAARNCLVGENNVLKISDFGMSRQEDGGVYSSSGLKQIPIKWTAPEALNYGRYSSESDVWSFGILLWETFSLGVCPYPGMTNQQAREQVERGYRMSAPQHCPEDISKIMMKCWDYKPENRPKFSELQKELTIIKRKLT
SMILES,residual activity [1],residual activity [2],residual activity [3],residual activity [4],residual activity [5],residual activity [6],residual activity [7],residual activity [8],residual activity [9],residual activity [10],residual activity [11],residual activity [12],residual activity [13],residual activity [14],residual activity [15],residual activity [16],residual activity [17],residual activity [18],residual activity [19],residual activity [20]
Oc1ccc(-c2nc(-c3ccc(F)cc3)c(-c3ccncc3)[nH]2)cc1,53%,94%,43%,95% (inactive),117%,103%,41%,114%,72%,117%,113%,112%,41%,115%,87%,121%,88%,114%,96%,102%
Nc1ccc2ncnc(NCCc3ccc(Oc4ccccc4)cc3)c2c1,96%,111%,93%,105% (inactive),98%,96%,98%,33%,2%,106%,94%,92%,28%,77%,48%,54%,33%,107%,80%,93%
CNc1cc2c(Nc3cccc(Br)c3)ncnc2cn1,62%,94%,62%,95% (inactive),120%,63%,13%,42%,31%,107%,82%,102%,66%,89%,88%,90%,100%,109%,86%,105%
COc1ccc(OC)c2c(=S)c3ccccc3[nH]c12,83%,114%,118%,114% (inactive),101%,97%,102%,80%,77%,91%,108%,116%,82%,97%,85%,129%,113%,112%,88%,98%
COc1ccc(S(=O)(=O)N(CCO)c2ccccc2CN(C)C/C=C/c2ccc(Cl)cc2)cc1,90%,115%,120%,112% (inactive),107%,86%,79%,110%,77%,93%,70%,108%,64%,110%,81%,125%,89%,129%,92%,94%
O=C1NC(=O)/C(=C/c2ccc3c(c2)OC(F)(F)O3)S1,106%,108%,110%,125% (inactive),109%,118%,121%,98%,101%,112%,95%,116%,99%,92%,101%,111%,112%,116%,94%,107%
CCC(=O)Nc1ccc2ncnc(Nc3cccc(Br)c3)c2c1,97%,105%,55%,111% (inactive),120%,81%,57%,59%,58%,131%,95%,108%,84%,105%,99%,118%,123%,120%,100%,106%
CCOc1cc2ncnc(Nc3cccc(Br)c3)c2cc1OCC,5%,46%,0%,108% (inactive),126%,19%,-1%,10%,-4%,139%,79%,66%,18%,98%,88%,92%,85%,111%,92%,116%
NC(=O)c1ccc2[nH]c(-c3ccc(Oc4ccc(Cl)cc4)cc3)nc2c1,94%,110%,128%,102% (inactive),94%,89%,93%,106%,126%,91%,65%,118%,101%,108%,103%,129%,132%,123%,126%,95%
Cc1cc2ncc(-c3ccccc3)nc2cc1C,106%,,103%,106% (inactive),125%,,,99%,105%,,92%,86%,101%,,102%,85%,95%,134%,93%,
O=C1Nc2ccccc2/C1=C1/Nc2ccccc2/C1=N\OCCC(O)CO (stereo not given),8%,82%,12%,117% (inactive),112%,49%,4%,107%,105%,16%,1%,2%,-1%,20%,2%,22%,23%,,,37%
COc1cc2ncnc(Nc3ccc(Oc4ccccc4)cc3)c2cc1OC,107%,115%,109%,120% (inactive),93%,106%,138%,-3%,-5%,72%,71%,,48%,65%,33%,78%,54%,121%,109%,110%
COc1cc2ncnc(N3CCN(C(=O)Nc4ccc(Oc5ccccc5)cc4)CC3)c2cc1OC,102%,114%,,110% (inactive),146%,98%,112%,100%,145%,108%,76%,90%,89%,105%,102%,115%,99%,120%,105%,104%
